Data as given in the supplement of paper PMC10849652.
Targets with a hit are over-represented here; the source holds about 8,800 in all. About 0.5% of all pairs of compound and target were hits.

What was measured:
Experiment in all cases: log2 fold change, soluble protein after heating vs DMSO (PISA); higher = thermal stabilisation; K562 lysate, 10 uM; active = over 0.2 and 3.5 SD of the protein, either way, in both replicates (recomputed)
alvocidib = compound: CN1CC[C@H](c2c(O)cc(O)c3c(=O)cc(-c4ccccc4Cl)oc23)[C@H](O)C1 [alvocidib]
How it was run: (§1)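 Following dounce homogenisation of K562 pellets in PBS pH 7.4 with 1 mM MgCl2, crude extract at 1 mg/mL protein was incubated for 30 min with 10 μM compound. Aliquots were then heated for 3 min over 48°C-58°C and pooled, NP-40 was added to 0.5% at 4°C, and soluble protein was recovered as the supernatant at 21,000xg for 90 min. Channel-sum-equalised TMTpro 16plex LC-MS/MS quantified this protein. Each value, from duplicates, is a log-two fold change in thermal stability relative to solvent controls.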

Tubastatin A = compound: CN1CCc2c(c3ccccc3n2Cc2ccc(C(=O)NO)cc2)C1 [Tubastatin A]
How it was run: as §1

[1] = compound: CNC(=O)C1=CC=CC=C1NC2=NC(=NC=C2Cl)NC3=C(C=C(C=C3)N4CCOCC4)OC
How it was run: as §1

defactinib = compound: CNC(=O)c1ccc(Nc2ncc(C(F)(F)F)c(NCc3nccnc3N(C)S(C)(=O)=O)n2)cc1 [defactinib]
How it was run: as §1

[2] = compound: CNc1nc(-c2ccc3c(N)n[nH]c3c2)cc(N2C[C@@H](C(=O)NC3CCCCC3)CC[C@H]2C)n1
How it was run: as §1

encorafenib = compound: COC(=O)N[C@@H](C)CNc1nccc(-c2cn(C(C)C)nc2-c2cc(Cl)cc(NS(C)(=O)=O)c2F)n1 [encorafenib]
How it was run: as §1

[3] = compound: COC(=O)[C@H](CCSC)NC(=O)C1=C(C=C(C=C1)NC[C@H](CS)N)C2=CC=CC=C2
How it was run: as §1

alisertib = compound: COc1cc(Nc2ncc3c(n2)-c2ccc(Cl)cc2C(c2c(F)cccc2OC)=NC3)ccc1C(=O)O [alisertib]
How it was run: as §1

[4] = compound: COc1cc2nc(-c3cc(F)ccc3O)nc(N[C@@H]3CNC[C@H]3C(C)(C)O)c2cc1OC
How it was run: as §1

gefitinib = compound: COc1cc2ncnc(Nc3ccc(F)c(Cl)c3)c2cc1OCCCN1CCOCC1 [gefitinib]
How it was run: as §1

lapatinib = compound: CS(=O)(=O)CCNCc1ccc(-c2ccc3ncnc(Nc4ccc(OCc5cccc(F)c5)c(Cl)c4)c3c2)o1 [lapatinib]
How it was run: as §1

pictilisib = compound: CS(=O)(=O)N1CCN(Cc2cc3nc(-c4cccc5[nH]ncc45)nc(N4CCOCC4)c3s2)CC1 [pictilisib]
How it was run: as §1

crizotinib = compound: C[C@@H](Oc1cc(-c2cnn(C3CCNCC3)c2)cnc1N)c1c(Cl)ccc(F)c1Cl [crizotinib]
How it was run: as §1

[5] = compound: C[C@H](C1=CC=C(C=C1)C(=O)NC2=C3C=CNC3=NC=C2)N
How it was run: as §1

duvelisib = compound: C[C@H](Nc1ncnc2nc[nH]c12)c1cc2cccc(Cl)c2c(=O)n1-c1ccccc1 [duvelisib]
How it was run: as §1

gandotinib = compound: Cc1cc(Nc2cc(CN3CCOCC3)c3nc(C)c(Cc4ccc(Cl)cc4F)n3n2)n[nH]1 [gandotinib]
How it was run: as §1

tozasertib = compound: Cc1cc(Nc2cc(N3CCN(C)CC3)nc(Sc3ccc(NC(=O)C4CC4)cc3)n2)n[nH]1 [tozasertib]
How it was run: as §1

doramapimod = compound: Cc1ccc(-n2nc(C(C)(C)C)cc2NC(=O)Nc2ccc(OCCN3CCOCC3)c3ccccc23)cc1 [doramapimod]
How it was run: as §1

bafetinib = compound: Cc1ccc(NC(=O)c2ccc(CN3CC[C@H](N(C)C)C3)c(C(F)(F)F)c2)cc1Nc1nccc(-c2cncnc2)n1 [bafetinib]
How it was run: as §1

[6] = compound: Cc1cccc(CC(=O)N2CCc3c2ccc(-c2cn(C)c4ncnc(N)c24)c3F)n1
How it was run: as §1

Measured: log2 fold change

HDAC10 (UniProt Q969S8)
inactive: alvocidib 0.033 | [1] -0.075 | defactinib -0.135 | [2] -0.014 | encorafenib 0.091 | [3] 0.08 | alisertib 0.047 | [4] -0.006 | gefitinib 0.165 | lapatinib -0.101 | pictilisib -0.019 | crizotinib -0.015 | [5] -0.042 | duvelisib -0.014 | gandotinib 0.029 | tozasertib 0.068 | doramapimod -0.046 | bafetinib 0.035 | [6] 0.061
active: Tubastatin A 0.49

INTS10 (UniProt Q9NVR2)
Sequence of UniProt Q9NVR2 (Q9NVR2 whole entry, looked up): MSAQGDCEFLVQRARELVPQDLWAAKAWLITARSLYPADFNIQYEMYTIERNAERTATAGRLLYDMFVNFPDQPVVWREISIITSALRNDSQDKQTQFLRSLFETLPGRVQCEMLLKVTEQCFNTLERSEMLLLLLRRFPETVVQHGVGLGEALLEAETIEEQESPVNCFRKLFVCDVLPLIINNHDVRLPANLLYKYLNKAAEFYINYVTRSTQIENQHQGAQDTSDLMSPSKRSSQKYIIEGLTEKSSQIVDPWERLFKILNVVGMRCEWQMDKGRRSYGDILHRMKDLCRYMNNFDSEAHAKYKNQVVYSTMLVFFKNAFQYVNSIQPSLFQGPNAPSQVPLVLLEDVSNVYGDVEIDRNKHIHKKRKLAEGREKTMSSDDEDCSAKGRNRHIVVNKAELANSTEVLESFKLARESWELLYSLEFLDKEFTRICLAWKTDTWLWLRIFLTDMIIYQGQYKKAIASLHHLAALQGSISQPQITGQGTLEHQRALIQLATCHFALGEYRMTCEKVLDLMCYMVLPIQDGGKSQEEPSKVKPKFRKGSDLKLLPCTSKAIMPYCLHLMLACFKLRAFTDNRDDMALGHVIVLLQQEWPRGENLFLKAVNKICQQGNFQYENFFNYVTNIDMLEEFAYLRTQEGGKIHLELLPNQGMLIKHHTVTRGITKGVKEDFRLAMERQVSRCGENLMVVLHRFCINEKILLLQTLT
inactive: alvocidib -0.009 | Tubastatin A -0.143 | [1] -0.033 | defactinib 0.016 | [2] -0.045 | encorafenib -0.017 | [3] 0.043 | alisertib -0.093 | [4] -0.097 | gefitinib 0.049 | lapatinib 0.097 | pictilisib -0.093 | crizotinib -0.04 | [5] 0.027 | duvelisib -0.09 | gandotinib -0.168 | tozasertib 0.011 | doramapimod 0.026 | bafetinib -0.052 | [6] 0

GON4L (UniProt Q3T8J9)
Sequence of UniProt Q3T8J9 (Q3T8J9 whole entry, looked up): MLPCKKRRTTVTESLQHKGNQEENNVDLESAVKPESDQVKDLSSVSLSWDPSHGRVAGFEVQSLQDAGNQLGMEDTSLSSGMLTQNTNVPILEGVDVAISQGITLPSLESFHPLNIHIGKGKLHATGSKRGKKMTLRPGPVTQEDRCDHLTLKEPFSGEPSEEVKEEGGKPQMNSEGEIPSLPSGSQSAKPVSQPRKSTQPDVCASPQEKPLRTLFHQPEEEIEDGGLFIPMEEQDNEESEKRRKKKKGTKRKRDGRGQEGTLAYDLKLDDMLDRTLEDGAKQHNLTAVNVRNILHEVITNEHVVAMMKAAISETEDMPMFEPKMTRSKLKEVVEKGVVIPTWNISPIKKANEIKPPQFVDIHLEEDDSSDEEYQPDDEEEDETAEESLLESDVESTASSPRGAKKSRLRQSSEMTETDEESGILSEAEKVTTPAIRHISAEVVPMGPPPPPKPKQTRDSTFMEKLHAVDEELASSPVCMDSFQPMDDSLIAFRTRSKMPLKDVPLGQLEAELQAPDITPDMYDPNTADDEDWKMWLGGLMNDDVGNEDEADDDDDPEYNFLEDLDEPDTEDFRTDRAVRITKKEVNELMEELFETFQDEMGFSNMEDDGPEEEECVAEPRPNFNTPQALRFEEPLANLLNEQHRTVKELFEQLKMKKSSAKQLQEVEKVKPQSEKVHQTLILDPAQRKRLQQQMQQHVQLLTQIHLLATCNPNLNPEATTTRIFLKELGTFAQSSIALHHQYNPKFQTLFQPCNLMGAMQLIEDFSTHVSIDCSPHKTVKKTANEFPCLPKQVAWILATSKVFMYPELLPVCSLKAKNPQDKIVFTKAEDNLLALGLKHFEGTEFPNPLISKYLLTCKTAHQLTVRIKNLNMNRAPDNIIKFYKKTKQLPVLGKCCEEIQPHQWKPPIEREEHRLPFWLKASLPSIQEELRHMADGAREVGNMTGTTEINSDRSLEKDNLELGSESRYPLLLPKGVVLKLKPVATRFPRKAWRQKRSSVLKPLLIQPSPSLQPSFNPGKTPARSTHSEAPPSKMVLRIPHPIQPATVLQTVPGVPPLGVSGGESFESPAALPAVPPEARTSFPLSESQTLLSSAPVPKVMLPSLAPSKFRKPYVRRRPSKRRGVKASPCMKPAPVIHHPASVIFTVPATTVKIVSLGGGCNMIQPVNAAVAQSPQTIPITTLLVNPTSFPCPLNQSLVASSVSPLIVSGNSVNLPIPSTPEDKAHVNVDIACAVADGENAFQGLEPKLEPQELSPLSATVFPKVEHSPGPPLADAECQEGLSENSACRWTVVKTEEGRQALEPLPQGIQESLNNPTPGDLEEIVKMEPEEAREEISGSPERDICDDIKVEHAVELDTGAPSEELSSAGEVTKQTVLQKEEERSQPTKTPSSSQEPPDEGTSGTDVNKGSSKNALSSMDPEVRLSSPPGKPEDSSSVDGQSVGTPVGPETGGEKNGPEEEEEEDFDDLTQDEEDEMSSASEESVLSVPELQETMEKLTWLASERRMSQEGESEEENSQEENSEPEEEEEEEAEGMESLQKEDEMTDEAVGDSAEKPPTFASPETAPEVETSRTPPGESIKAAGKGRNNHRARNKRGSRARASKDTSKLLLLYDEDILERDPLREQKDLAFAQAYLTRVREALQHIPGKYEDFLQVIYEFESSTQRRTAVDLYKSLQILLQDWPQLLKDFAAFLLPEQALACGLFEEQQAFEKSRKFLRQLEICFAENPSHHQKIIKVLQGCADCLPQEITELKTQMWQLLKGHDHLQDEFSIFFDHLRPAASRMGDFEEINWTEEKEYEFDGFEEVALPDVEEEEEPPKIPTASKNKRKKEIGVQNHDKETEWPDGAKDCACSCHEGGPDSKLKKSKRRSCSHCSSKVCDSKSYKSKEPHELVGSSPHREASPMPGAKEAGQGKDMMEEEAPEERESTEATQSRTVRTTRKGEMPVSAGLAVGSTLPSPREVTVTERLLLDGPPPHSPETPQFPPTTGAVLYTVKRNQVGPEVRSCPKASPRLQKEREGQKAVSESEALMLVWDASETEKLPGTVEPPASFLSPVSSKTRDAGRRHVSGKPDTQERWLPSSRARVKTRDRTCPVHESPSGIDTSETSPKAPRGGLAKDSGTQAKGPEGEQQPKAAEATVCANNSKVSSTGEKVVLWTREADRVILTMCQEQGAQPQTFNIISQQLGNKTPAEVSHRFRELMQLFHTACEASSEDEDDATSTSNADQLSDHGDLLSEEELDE
inactive: alvocidib 0.019 | Tubastatin A -0.114 | [1] 0.028 | defactinib -0.001 | [2] 0.007 | encorafenib 0.092 | [3] 0.107 | alisertib -0.015 | [4] -0.027 | gefitinib -0.074 | lapatinib 0.006 | pictilisib -0.04 | crizotinib -0.05 | [5] -0.066 | duvelisib -0.045 | gandotinib 0.391 | tozasertib -0.054 | doramapimod -0.011 | bafetinib -0.07 | [6] 0.01

GPA33 (UniProt Q99795)
inactive: alvocidib -0.349 | Tubastatin A 0.103 | [1] -0.076 | defactinib -0.099 | [2] -0.193 | encorafenib 0.053 | [3] -0.027 | alisertib 0.071 | [4] 0.039 | gefitinib 0.125 | lapatinib -0.064 | pictilisib 0.059 | duvelisib 0.154 | tozasertib -0.015 | bafetinib -0.051 | [6] 0.554
active: [5] -0.584 | gandotinib 0.567

HNRNPD isoform 3 (UniProt Q14103)
inactive: alvocidib 0.017 | Tubastatin A 0.008 | [1] 0.004 | defactinib 0.117 | [2] 0.146 | encorafenib 0.036 | [3] 0.016 | alisertib 0.024 | [4] 0.001 | gefitinib 0.113 | lapatinib -0.062 | pictilisib 0.126 | crizotinib -0.07 | [5] -0.08 | duvelisib 0.043 | gandotinib 0.094 | tozasertib -0.078 | doramapimod 0.045 | bafetinib 0.166 | [6] 0.033

HSPB1 (UniProt P04792)
Sequence of UniProt P04792 (P04792 whole entry, looked up): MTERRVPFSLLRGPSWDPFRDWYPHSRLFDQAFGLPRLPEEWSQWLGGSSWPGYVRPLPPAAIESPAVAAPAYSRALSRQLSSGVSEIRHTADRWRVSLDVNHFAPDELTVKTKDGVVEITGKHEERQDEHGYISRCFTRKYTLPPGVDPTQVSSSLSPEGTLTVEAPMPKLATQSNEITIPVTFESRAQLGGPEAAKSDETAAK
active: doramapimod -0.31
inactive: alvocidib 0.003 | Tubastatin A -0.023 | [1] -0.003 | defactinib 0 | [2] -0.036 | encorafenib -0.001 | [3] 0.025 | alisertib 0.012 | [4] 0.009 | gefitinib -0.012 | lapatinib -0.017 | pictilisib -0.013 | crizotinib 0.036 | [5] 0.008 | duvelisib 0.014 | gandotinib -0.018 | tozasertib -0.017 | bafetinib -0.031 | [6] -0.021

HDHD5 (UniProt Q9BXW7)
inactive: alvocidib -0.097 | Tubastatin A -0.078 | [1] 0.041 | defactinib -0.069 | [2] 0.034 | encorafenib 0.026 | [3] 0.024 | alisertib 0.031 | [4] 0.012 | gefitinib -0.063 | lapatinib 0.011 | pictilisib 0.012 | crizotinib -0.017 | [5] -0.147 | duvelisib 0.058 | gandotinib -0.005 | tozasertib 0.059 | doramapimod 0.131 | bafetinib 0.033 | [6] 0.116

GMIP (UniProt Q9P107)
inactive: alvocidib -0.078 | Tubastatin A -0.139 | [1] 0.088 | defactinib 0.033 | [2] -0.01 | encorafenib 0.061 | [3] 0.031 | alisertib -0.014 | [4] -0.078 | gefitinib 0.11 | lapatinib -0.046 | pictilisib -0.015 | crizotinib -0.006 | [5] 0.029 | duvelisib -0.005 | gandotinib -0.024 | tozasertib -0.014 | doramapimod -0.049 | bafetinib -0.068 | [6] 0.041

HNRNPM (UniProt M0R019)
inactive: defactinib -0.112

HNRNPD (UniProt D6RF44)
inactive: alisertib -0.006 | gefitinib -0.014 | crizotinib -0.086 | doramapimod 0

H3-3A (UniProt P84243)
inactive: alvocidib 0.021 | [1] 0.063 | defactinib -0.04 | encorafenib 0.132 | [3] -0.034 | [4] -0.032 | lapatinib 0.028 | pictilisib -0.018 | crizotinib 0.046 | [5] 0 | gandotinib 0.016 | tozasertib -0.083 | doramapimod -0.062 | bafetinib -0.049 | [6] 0.03

IRS2 (UniProt Q9Y4H2)
active: [5] -0.578
inactive: alvocidib -0.301 | Tubastatin A -0.254 | [1] -0.02 | [2] 0.275 | alisertib 0.068 | [4] 0.004 | gefitinib 0.08 | lapatinib -0.128 | pictilisib 0.023 | crizotinib -0.186 | duvelisib 0 | gandotinib 0.296 | doramapimod 0.019 | bafetinib 0.031 | [6] 0.307

KDM5B isoform 2 (UniProt Q9UGL1)
Sequence of UniProt Q9UGL1 (Q9UGL1 whole entry, looked up): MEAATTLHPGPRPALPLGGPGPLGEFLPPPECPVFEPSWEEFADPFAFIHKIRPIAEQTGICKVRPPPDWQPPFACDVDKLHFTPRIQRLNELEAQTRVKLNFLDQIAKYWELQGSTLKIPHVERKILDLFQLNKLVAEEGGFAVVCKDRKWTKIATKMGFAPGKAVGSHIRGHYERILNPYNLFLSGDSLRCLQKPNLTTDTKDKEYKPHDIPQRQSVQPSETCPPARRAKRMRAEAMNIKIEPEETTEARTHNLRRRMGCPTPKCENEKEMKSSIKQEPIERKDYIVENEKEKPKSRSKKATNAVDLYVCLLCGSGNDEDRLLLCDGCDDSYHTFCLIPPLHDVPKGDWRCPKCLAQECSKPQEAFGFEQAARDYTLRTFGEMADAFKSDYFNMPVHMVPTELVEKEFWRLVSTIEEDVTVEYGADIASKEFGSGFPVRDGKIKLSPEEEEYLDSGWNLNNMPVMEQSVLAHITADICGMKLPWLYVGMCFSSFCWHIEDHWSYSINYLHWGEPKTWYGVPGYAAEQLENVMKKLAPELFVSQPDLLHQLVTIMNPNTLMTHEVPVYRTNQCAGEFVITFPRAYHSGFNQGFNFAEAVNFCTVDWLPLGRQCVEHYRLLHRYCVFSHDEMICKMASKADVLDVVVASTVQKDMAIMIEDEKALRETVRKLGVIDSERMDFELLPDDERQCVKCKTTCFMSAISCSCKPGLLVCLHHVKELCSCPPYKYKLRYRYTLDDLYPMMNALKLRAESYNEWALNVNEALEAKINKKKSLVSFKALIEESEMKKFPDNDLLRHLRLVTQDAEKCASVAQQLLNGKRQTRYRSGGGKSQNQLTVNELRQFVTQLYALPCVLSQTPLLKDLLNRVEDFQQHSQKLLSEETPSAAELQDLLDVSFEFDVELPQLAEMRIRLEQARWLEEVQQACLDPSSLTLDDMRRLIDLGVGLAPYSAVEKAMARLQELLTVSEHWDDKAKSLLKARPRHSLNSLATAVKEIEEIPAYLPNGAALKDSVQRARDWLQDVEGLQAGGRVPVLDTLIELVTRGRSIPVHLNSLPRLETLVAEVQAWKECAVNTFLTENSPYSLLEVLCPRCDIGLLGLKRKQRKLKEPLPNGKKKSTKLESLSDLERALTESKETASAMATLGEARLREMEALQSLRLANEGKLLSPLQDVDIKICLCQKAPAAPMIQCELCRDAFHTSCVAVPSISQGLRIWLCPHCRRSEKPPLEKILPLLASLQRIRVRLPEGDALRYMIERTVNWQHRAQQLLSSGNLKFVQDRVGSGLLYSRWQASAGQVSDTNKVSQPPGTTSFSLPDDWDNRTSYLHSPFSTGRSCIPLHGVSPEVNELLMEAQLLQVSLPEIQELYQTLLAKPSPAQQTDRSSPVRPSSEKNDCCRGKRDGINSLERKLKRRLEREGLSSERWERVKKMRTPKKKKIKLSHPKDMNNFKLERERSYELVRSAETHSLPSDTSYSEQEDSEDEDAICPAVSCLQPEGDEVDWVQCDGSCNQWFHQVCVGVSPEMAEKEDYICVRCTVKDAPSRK
inactive: alvocidib -0.048 | Tubastatin A 0.021 | [1] -0.007 | defactinib 0.08 | [2] 0.307 | encorafenib -0.094 | [3] 0.075 | [4] 0.014 | lapatinib -0.006 | pictilisib -0.041 | crizotinib -0.02 | [5] -0.003 | duvelisib 0 | gandotinib 0.257 | tozasertib 0.13 | doramapimod -0.033 | bafetinib -0.013 | [6] 0.29

HNRNPUL1 (UniProt M0R247)
inactive: alvocidib -0.042 | [1] -0.03 | pictilisib 0.038 | [5] 0.014 | gandotinib -0.014 | bafetinib 0.008 | [6] 0.034

ITPR2 (UniProt Q14571)
inactive: Tubastatin A -0.03 | [1] 0.074 | [2] 0.239 | alisertib 0.001 | [4] 0.234 | gefitinib -0.019 | lapatinib -0.571 | duvelisib -0.004

JAK3 (UniProt P52333)
inactive: alvocidib 0.254 | defactinib 0.06 | [4] -0.041 | lapatinib -0.002 | pictilisib 0.01 | crizotinib 0.051 | [5] 0.418 | gandotinib -0.526 | doramapimod -0.081 | bafetinib 0.14
active: [6] -0.612

HNRNPL, A0A3B3ITJ4
inactive: [4] 0.032 | lapatinib -0.011 | pictilisib -0.002 | bafetinib -0.083

GNB4 (UniProt Q9HAV0)
Sequence of UniProt Q9HAV0 (Q9HAV0 whole entry, looked up): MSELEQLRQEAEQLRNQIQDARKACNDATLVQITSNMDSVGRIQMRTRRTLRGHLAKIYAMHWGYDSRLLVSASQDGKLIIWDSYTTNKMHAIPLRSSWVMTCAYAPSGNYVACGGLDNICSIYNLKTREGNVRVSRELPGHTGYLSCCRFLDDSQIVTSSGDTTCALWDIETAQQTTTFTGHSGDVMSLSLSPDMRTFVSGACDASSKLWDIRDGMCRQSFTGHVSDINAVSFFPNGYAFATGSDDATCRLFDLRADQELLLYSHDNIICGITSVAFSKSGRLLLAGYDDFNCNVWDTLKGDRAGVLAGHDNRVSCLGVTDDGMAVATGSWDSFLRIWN
active: gefitinib -0.364
inactive: alvocidib -0.114 | Tubastatin A -0.002 | [1] -0.091 | [2] 0.01 | encorafenib -0.01 | [3] 0.141 | alisertib -0.168 | [4] 0.095 | lapatinib 0.031 | pictilisib -0.031 | crizotinib 0.106 | [5] -0.058 | duvelisib 0.015 | gandotinib 0.094 | tozasertib -0.028 | doramapimod 0.171 | bafetinib -0.033 | [6] 0.074

HECW2 (UniProt Q9P2P5)
inactive: Tubastatin A -0.002 | [1] 0.102 | defactinib -0.087 | [2] -0.099 | encorafenib 0 | [3] 0.153 | alisertib 0.114 | gefitinib 0.117 | crizotinib -0.075 | duvelisib -0.088 | tozasertib 0.165 | doramapimod 0.24

GYPA, A0A2R8Y7F9
inactive: alvocidib -0.218 | pictilisib -0.033 | [5] -0.562 | gandotinib 0.202 | bafetinib -0.029 | [6] 0.17

HYDIN (UniProt Q4G0P3)
inactive: Tubastatin A -0.041 | defactinib 0.045 | [2] 0.414 | encorafenib 0.172 | [3] -0.02 | [4] -0.154 | lapatinib 0.037 | duvelisib 0.179 | tozasertib 0.041
